From PubChem BioAssay (Tox21)
Values joined by “and” are separate entries in the source; they are usually repeats but may differ in a detail not shown here. Equal entries are not always repeated. Inconclusive results are not listed. Where a call stands in place of a potency, no number is given. Where a structure was tested more than once in an assay, its records may differ in their call. Active and inactive are the calls of the source. Unless noted, calls follow the shape of the dose curve; as a rule, active = well fitted curve in the direction sought with a large enough effect in the repeat runs; inconclusive = weak or mixed curves; inactive = no such curve, though single readings can be large; an effect the other way counts as inactive or inconclusive.

Columns and labels:
[1] = qHTS assay to identify small molecule HDAC inhibitors - cell viability counter screen (AID 1259365); also: series mostly up to about 92 µM; nearly all actives have a fitted effect of over 50% in size
Procedure, shortened: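 To flag cytotoxic hits, 1,500 wild-type HCT-116 cells per well, plated the day before, receive test compounds for 2hr at 37 C before CellTiter-Glo reagent and a luminescence read.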

[2] = qHTS assay to identify small molecule agonists of the sonic hedgehog signaling (Shh) pathway - cell viability counter screen (AID 1259366); also: nearly all actives have a fitted effect of over 50% in size; also: potency is read from the fitted curve at half-maximal effect
Procedure, shortened: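 Fluorescence from CellTiter-Fluor reports live cells in this counter screen. NIH/3T3-derived Gli1-Luc reporter cells receive test compounds for 24hr at 37C; reagent goes in at 23hr.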

[3] = qHTS assay to identify small molecule antagonists of the sonic hedgehog signaling (Shh) pathway - cell viability counter screen (AID 1259367); also: nearly all actives have a fitted effect of over 55% in size; also: potency is read from the fitted curve at half-maximal effect
Procedure, shortened: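 Seed 3T3 Gli1-Luc cells at 2,000 per well; incubate 4 hr; add compound in DMSO, then conditioned medium; incubate at 37C with 5% CO2; add CellTiter-Fluor after 23 hr; read fluorescence 1 hr later.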

[4] = qHTS assay to identify small molecule agonists of the sonic hedgehog signaling (Shh) pathway (AID 1259368; calls by dose curve;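 also: NIH/3T3-derived 3T3Gli1-Luc cells carrying a stable Gli1-driven firefly luciferase reporter; series mostly up to about 92 µM; nearly all actives have a fitted effect of over 15% in size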)
Procedure, shortened: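 Luminescent signal was taken as a measure of Gli1-controlled luciferase expression in stably transfected NIH/3T3-derived cells that had been treated for 24 hr with compounds delivered in DMSO.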

[5] = qHTS assay to identify small molecule antagonists of the sonic hedgehog signaling (Shh) pathway (AID 1259369; calls by dose curve; also: nearly all actives have a fitted effect of over 45% in size; also: potency is read from the fitted curve at half-maximal effect)
Procedure, shortened: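 Screening used 3T3Gli1-Luc cells at 2,000 per well, compounds delivered in DMSO, and conditioned medium as agonist stimulus; plates incubated 24hr at 37 C and 5% CO2 before a 30min luciferase step.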

[6] = target: Estrogen receptor beta (Homo sapiens) (UniProt Q92731); test: qHTS assay to identify small molecule agonists of the estrogen receptor beta (ER-beta) signaling pathway (AID 1259377; active = well fitted activation curve with a large enough effect in the signal ratio in the repeat runs, not every such curve was filed as active; the % refers to the signal ratio; also: potency is read from the fitted curve at half-maximal effect)
Chain of Estrogen receptor beta (Homo sapiens) (Q92731 whole entry, looked up): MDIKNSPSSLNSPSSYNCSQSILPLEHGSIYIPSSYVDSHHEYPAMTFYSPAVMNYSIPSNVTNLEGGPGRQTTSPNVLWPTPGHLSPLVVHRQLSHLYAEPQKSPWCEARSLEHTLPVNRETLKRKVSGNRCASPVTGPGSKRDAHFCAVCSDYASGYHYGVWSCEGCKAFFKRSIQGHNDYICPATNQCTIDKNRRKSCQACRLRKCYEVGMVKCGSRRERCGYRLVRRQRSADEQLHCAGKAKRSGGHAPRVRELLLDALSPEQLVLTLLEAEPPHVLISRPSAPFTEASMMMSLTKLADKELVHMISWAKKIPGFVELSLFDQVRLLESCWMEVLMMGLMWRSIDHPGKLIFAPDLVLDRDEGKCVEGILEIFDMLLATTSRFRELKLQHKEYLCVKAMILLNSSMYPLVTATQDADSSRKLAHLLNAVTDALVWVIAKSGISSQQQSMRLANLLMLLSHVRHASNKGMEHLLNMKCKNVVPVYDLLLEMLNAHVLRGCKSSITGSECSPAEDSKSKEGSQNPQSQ
Procedure, shortened: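 Screening used GripTite ER-beta-UAS-bla cells held in 2% charcoal-stripped FBS medium. After overnight (16 hr) compound incubation at 37C, beta-lactamase activity was detected with a FRET substrate by fluorescence.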

[7] = target: Estrogen receptor beta (Homo sapiens) (UniProt Q92731); test: qHTS assay to identify small molecule antagonists of the estrogen receptor beta (ER-beta) signaling pathway (AID 1259378; active = well fitted inhibition curve with a large enough effect in the signal ratio in the repeat runs, not every such curve was filed as active; the % refers to the signal ratio; also: potency is read from the fitted curve at half-maximal effect)
Procedure, shortened: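 ER-beta-UAS-bla HEK293T cells in 2% charcoal-stripped FBS medium treated with compound plus 1nM final 17-beta-estradiol for 16 hr at 37C. Beta-lactamase reporter read by FRET substrate fluorescence after 2 hours at room temperature.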

[8] = qHTS assay to identify small molecule agonists of the androgen receptor (AR) signaling pathway in the presence of an antagonist - cell viability counter screen (AID 1259379);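 also: MDA-kb2 human breast cancer cells carrying an MMTV luciferase reporter; series mostly up to about 92 µM; nearly all actives have a fitted effect of over 25% in size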
Procedure, shortened: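 In MDA-kb2 cells (human breast carcinoma, MMTV-luciferase), compounds at 15 concentrations plus 3.0uM nilutamide; 16 hr, 37C, 0% CO2; CellTiter-Fluor fluorescence read for viability.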

[9] = qHTS assay to identify small molecule agonists of the estrogen receptor beta (ER-beta) signaling pathway - cell viability counter screen (AID 1259380); also: nearly all actives have a fitted effect of over 30% in size; also: potency is read from the fitted curve at half-maximal effect
Procedure, shortened: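 Viability of ER-beta-UAS-bla HEK293T cells was determined by CellTiter-Glo luminescence following 16 hr treatment with test compounds at 37C.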

[10] = qHTS assay to identify small molecule antagonists of the estrogen receptor beta (ER-beta) signaling pathway - cell viability counter screen (AID 1259382); also: series mostly up to about 92 µM; nearly all actives have a fitted effect of over 55% in size
Procedure, shortened: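 Tox21 10K library tested in qHTS format on ER-beta-bla HEK293T cells stimulated with 1nM E2; 16 hr treatment at 37C. Same-well CellTiter-Glo luminescence served as the cell viability measure.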

[11] = qHTS assay to identify small molecule agonists of the estrogen receptor alpha (ER-alpha) signaling pathway in the presence of an antagonist - cell viability counter screen (AID 1259386);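 also: series mostly up to about 92 µM; cells exposed to compounds for 22 h at 37 °C before the viability read; nearly all actives have a fitted effect of over 30% in size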
Procedure, shortened: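 Fluorescent CellTiter-Fluor viability signal from VM7Luc4E2 cells, with the reagent added during the final hour of a 22hr compound exposure at 37C in the presence of 10.0nM ICI-182,780.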

[12] = target: Progesterone receptor (Homo sapiens) (UniProt P06401); test: qHTS assay to identify small molecule agonists of the progesterone receptor (PR) signaling pathway (AID 1346784; calls by dose curve; also: nearly all actives have a fitted effect of over 30% in size; also: potency is read from the fitted curve at half-maximal effect)
Chain of Progesterone receptor (Homo sapiens) (P06401 whole entry, looked up): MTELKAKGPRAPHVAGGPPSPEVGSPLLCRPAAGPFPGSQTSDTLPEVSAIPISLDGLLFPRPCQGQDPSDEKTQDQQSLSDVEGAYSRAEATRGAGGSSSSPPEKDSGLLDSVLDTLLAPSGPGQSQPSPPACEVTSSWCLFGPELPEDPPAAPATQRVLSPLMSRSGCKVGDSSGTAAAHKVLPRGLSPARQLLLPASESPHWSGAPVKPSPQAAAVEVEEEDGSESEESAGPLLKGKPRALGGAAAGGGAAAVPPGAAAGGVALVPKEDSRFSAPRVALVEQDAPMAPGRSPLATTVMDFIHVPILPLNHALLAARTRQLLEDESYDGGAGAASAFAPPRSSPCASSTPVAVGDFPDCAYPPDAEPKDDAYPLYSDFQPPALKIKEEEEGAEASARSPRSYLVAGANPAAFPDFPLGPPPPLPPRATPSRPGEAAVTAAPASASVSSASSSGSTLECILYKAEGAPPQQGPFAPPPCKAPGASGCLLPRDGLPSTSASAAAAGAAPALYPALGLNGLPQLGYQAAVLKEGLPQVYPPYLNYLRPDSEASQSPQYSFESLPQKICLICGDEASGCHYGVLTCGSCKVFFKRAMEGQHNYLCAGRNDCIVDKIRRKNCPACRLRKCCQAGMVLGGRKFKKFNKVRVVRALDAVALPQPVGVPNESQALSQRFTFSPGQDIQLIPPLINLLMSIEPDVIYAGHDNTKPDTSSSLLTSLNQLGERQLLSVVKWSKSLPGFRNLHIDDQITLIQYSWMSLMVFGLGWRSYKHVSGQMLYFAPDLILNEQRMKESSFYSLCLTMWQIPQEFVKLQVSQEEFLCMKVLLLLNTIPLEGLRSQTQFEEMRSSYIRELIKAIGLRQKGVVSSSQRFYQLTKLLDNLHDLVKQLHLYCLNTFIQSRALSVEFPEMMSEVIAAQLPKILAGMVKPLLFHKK
Procedure, shortened: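 Seed PR-UAS-bla HEK 293T cells (2% charcoal-stripped FBS), incubate 6 hr at 37C; add compounds in DMSO, 16 hr at 37C; add LiveBLAzer B/G substrate, 2 hr RT; read fluorescence intensity.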

[13] = target: Progesterone receptor (Homo sapiens) (UniProt P06401); test: qHTS assay to identify small molecule antagonists of the progesterone receptor (PR) signaling pathway (AID 1346795; active = well fitted inhibition curve with a large enough effect in the signal ratio in the repeat runs, not every such curve was filed as active; the % refers to the signal ratio; also: potency is read from the fitted curve at half-maximal effect)
Procedure, shortened: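 Screening used a GripTite HEK293T line with PR-responsive UAS-beta-lactamase. Cells were challenged with compound in the presence of 1 nM R5020 final for 16 hr at 37C; B/G FRET substrate, 2 hr room temperature, fluorescence.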

[14] = qHTS assay to identify small molecule antagonists of the progesterone receptor (PR) signaling pathway - cell viability counter screen (AID 1346798); also: series mostly up to about 92 µM; nearly all actives have a fitted effect of over 50% in size
Procedure, shortened: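 Measures cytotoxicity in parallel with the PR antagonist reporter read: HEK293T PR-UAS-bla cells get compound and R5020 for 16 hr, and remaining viable cells are quantified by CellTiter-Glo luminescence.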

[15] = qHTS assay to identify small molecule agonists of the progesterone receptor (PR) signaling pathway - cell viability counter screen (AID 1346799; calls by dose curve; also: nearly all actives have a fitted effect of over 45% in size; also: potency is read from the fitted curve at half-maximal effect)
Procedure, shortened: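 Using the same plates as the PR reporter screen, HEK293T PR-UAS-bla cells received compounds for 16 hr at 37C and were then lysed with CellTiter-Glo; luminescence was read 30 min later at room temperature.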

[16] = qHTS assay to identify small molecule antagonists of the TGF-beta/Smad signaling pathway - cell viability counter screen (AID 1346824); also: nearly all actives have a fitted effect of over 50% in size
Procedure, shortened: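 SBE-bla HEK 293T cells, incubated overnight, then compound plus 0.25 ng/mL TGF-beta1 (stock added) for 5 hr at 37 C. Viability was read in the same wells by CellTiter-Glo luminescence after 30 min at room temperature.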

[17] = target: Androgen receptor (Homo sapiens) (UniProt P10275); test: qHTS assay to identify small molecule agonists of the androgen receptor (AR) signaling pathway in the presence of an antagonist (AID 1259381; calls by dose curve; also: nearly all actives have a fitted effect of over 15% in size)
Chain of Androgen receptor (Homo sapiens) (P10275 whole entry, looked up): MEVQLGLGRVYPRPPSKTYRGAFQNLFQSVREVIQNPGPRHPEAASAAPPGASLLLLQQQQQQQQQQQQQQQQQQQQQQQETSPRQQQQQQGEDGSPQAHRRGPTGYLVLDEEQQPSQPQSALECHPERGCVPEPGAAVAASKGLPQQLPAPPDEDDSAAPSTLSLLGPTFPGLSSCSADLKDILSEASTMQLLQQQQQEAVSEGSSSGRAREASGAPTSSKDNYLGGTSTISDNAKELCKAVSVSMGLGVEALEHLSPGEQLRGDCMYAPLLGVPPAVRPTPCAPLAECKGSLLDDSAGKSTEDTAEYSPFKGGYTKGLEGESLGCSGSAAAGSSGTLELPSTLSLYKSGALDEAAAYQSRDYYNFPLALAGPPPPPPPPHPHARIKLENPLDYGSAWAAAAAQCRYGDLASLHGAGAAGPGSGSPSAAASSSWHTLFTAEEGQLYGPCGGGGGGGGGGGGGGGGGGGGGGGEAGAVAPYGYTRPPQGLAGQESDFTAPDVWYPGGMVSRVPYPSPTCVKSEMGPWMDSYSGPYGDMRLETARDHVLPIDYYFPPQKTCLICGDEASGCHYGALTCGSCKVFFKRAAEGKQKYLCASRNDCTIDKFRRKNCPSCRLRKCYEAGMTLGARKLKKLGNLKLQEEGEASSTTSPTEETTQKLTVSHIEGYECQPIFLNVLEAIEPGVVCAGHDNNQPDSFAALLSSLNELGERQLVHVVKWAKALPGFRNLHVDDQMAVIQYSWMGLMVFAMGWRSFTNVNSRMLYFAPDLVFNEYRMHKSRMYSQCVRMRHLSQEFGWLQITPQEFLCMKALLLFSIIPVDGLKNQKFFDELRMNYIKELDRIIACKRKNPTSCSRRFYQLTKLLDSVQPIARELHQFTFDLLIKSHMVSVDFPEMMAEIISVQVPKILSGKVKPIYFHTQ
Procedure, shortened: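 Here, 15-concentration compound series were pin-transferred onto MDA-kb2 MMTV-luciferase cells already dosed with nilutamide (3.0uM final). After 16hr at 37C, ONE-Glo was added and luminescence read 30min later at room temperature.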

[18] = qHTS assay to identify small molecule agonists or antagonists of the thyroid stimulating hormone receptor (TSHR) signaling pathway - wild type cell line counter screen (AID 1259384; calls by dose curve)
Procedure, shortened: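 Wild-type Hek293 cells, 800/well, 18 h at 37C, then compound with Ro20-1724 for 30 min RT. cAMP by HTRF (cAMP-d2/anti-cAMP cryptate), 1 h RT, fluorescence read. 15 concentrations, triplicates.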

[19] = target: Thyrotropin receptor (Homo sapiens) (UniProt P16473); test: qHTS assay to identify small molecule antagonists of the thyroid stimulating hormone receptor (TSHR) signaling pathway (AID 1259385; calls by dose curve; also: nearly all actives have a fitted effect of over 20% in size)
Chain of Thyrotropin receptor (Homo sapiens) (P16473 whole entry, looked up): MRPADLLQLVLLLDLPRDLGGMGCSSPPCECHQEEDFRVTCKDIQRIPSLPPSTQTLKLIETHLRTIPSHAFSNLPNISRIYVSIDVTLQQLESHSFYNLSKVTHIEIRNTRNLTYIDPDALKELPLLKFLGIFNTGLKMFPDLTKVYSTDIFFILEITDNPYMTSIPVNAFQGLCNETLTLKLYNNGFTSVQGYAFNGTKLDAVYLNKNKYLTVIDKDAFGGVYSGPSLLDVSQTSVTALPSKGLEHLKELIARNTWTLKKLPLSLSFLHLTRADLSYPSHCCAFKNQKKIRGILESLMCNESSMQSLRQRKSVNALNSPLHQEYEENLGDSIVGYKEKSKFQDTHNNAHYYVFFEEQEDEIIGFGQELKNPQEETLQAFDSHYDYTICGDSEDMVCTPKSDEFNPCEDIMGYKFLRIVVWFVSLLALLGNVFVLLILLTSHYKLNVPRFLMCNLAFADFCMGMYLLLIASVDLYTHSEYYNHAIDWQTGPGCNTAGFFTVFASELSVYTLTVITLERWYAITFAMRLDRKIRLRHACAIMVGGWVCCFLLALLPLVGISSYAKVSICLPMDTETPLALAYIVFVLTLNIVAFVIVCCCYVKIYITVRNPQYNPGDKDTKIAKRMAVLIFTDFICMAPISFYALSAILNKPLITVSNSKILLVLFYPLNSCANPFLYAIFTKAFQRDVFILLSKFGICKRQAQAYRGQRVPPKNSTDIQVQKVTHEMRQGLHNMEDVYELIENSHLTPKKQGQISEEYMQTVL
Procedure, shortened: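 TSHR-HEK293 cells (800/well) plated 18 h, then compounds with Ro20-1724 and TSH at 1.5 ng/mL final, 30 min at room temperature. cAMP quantified by HTRF (cAMP-d2/anti-cAMP-cryptate, 1 h); 15 concentrations in triplicate.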

[20] = target: Estrogen receptor (Homo sapiens) (UniProt P03372); test: qHTS assay to identify small molecule agonists of the estrogen receptor alpha (ER-alpha) signaling pathway in the presence of an antagonist (AID 1259383; calls by dose curve; also: top concentration of the series differs between compounds; nearly all actives have a fitted effect of over 15% in size)
Chain of Estrogen receptor (Homo sapiens) (P03372 whole entry, looked up): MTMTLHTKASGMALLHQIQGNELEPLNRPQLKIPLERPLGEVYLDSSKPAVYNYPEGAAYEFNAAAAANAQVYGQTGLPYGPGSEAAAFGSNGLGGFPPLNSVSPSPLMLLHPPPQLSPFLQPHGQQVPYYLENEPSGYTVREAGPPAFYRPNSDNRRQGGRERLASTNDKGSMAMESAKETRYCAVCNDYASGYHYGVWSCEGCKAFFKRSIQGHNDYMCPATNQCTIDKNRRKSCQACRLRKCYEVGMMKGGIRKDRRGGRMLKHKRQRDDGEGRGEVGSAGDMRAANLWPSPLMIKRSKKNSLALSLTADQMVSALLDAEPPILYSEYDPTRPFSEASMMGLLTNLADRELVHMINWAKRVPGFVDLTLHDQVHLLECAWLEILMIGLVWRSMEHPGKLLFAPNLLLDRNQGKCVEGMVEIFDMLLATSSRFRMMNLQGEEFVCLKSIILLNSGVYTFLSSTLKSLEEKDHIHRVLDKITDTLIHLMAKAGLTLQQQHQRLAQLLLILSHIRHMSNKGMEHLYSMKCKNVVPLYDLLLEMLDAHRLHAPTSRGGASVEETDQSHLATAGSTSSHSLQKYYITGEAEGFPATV
Procedure, shortened: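 In VM7Luc4E2 cells, 4,000 per well, compounds at 15 concentrations were co-incubated 22hr at 37C with 10.0nM final ICI-182,780. Luminescence from the stably transfected 4×ERE-luciferase reporter was recorded 30min after ONE-Glo addition.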

| SMILES | outcome [1] | Potency [2] | Potency [3] | outcome [4] | Potency [5] | Potency [6] | Potency [7] | Potency [8] | Potency [9] | Potency [10] | Potency [11] | Potency [12] | Potency [13] | Potency [14] | Potency [15] | Potency [16] | Potency [17] | outcome [18] | Potency [19] | Potency [20] |
| --- | --- | --- | --- | --- | --- | --- | --- | --- | --- | --- | --- | --- | --- | --- | --- | --- | --- | --- | --- | --- |
| c1c[nH]cn1 | inactive | inactive | inactive | inactive | inactive | inactive | inactive | inactive | inactive | inactive | inactive | inactive | inactive | inactive | inactive | inactive | – | – | – | – |
| O=C(O)c1ccccc1C(c1ccc(O)cc1)c1ccc(O)cc1 | inactive | inactive | inactive | inactive | inactive | inactive | inactive | inactive | inactive | inactive | inactive | inactive | inactive | inactive | inactive | inactive | inactive | inactive | inactive | – |
| COc1ccc(Cl)cc1C(=O)NCCc1ccc(S(=O)(=O)NC(=O)NC2CCCCC2)cc1 | inactive | inactive | inactive | inactive | inactive | inactive | inactive | inactive | 48.6 µM (active) | inactive | inactive | inactive | inactive | inactive | inactive | inactive | – | inactive | inactive | – |
| FC(F)(F)c1ccc(Cl)c(Cl)c1 | inactive | inactive | inactive | inactive | inactive | inactive | inactive | inactive | inactive | inactive | inactive | inactive | inactive | inactive | inactive | inactive | inactive | inactive | inactive | – |
| Nc1ccccc1[N+](=O)[O-] | inactive | inactive | inactive | inactive | inactive | inactive | inactive | inactive | inactive | inactive | inactive | inactive | inactive | inactive | inactive | inactive | – | inactive | – | – |
| O=S1(=O)CC=CC1 | inactive | inactive | 46.9 µM (active) and inactive | inactive | 6.62 µM (active) and inactive | inactive | inactive | inactive | inactive | inactive | inactive | inactive | inactive | inactive | inactive | inactive | – | inactive | inactive | – |
| COc1ccc(NC(C)=O)cc1N | inactive | inactive | inactive | inactive | inactive | inactive | inactive | inactive | inactive | inactive | inactive | inactive | inactive | inactive | inactive | inactive | – | inactive | inactive | – |
| C=CCNC(N)=S | inactive | inactive | inactive | inactive | inactive | inactive | inactive | inactive | inactive | inactive | inactive | inactive | inactive | inactive | 21.2 µM (active) and inactive | inactive | – | inactive | inactive | – |
| O=P(OC(CCl)CCl)(OC(CCl)CCl)OC(CCl)CCl | inactive | 30.5 µM (active) | 30.5 µM (active) | inactive | inactive | inactive | 54.5 µM (active) | inactive | inactive | inactive | inactive | inactive | 6.82 µM (active) and 7.7 µM (active) | inactive | – | inactive | – | inactive | inactive | – |
| CC(C)CC(=O)CC(C)C | inactive | inactive | inactive | inactive | inactive | inactive | inactive | inactive | inactive | inactive | inactive | inactive | inactive | inactive | inactive | inactive | – | – | – | – |
| CC(=O)OCC(=O)[C@@]12N=C(C)O[C@@H]1C[C@H]1[C@@H]3CCC4=CC(=O)C=C[C@]4(C)[C@H]3[C@@H](O)C[C@@]12C | inactive | inactive | inactive | inactive | inactive | inactive | inactive | inactive | inactive | inactive | inactive | 0.686 µM (active) | inactive | inactive | inactive | inactive | – | inactive | inactive | inactive |
| C#C[C@]1(O)CC[C@H]2[C@@H]3CCC4=CC(=O)CC[C@@H]4[C@H]3CC[C@@]21C | inactive | inactive | inactive | inactive | 21.7 µM (active) and 29.8 µM (active) | 1.37 µM (active) and 4.22 µM (active) | inactive | inactive | 48.6 µM (active) | inactive | inactive | – | – | inactive | inactive | inactive | – | inactive | inactive | – |
| C=C(C)C(=O)Nc1ccc(Cl)c(Cl)c1 | inactive | inactive | inactive | inactive | 17.4 µM (active) and 43.1 µM (active) | inactive | inactive | inactive | 55 µM (active) and 54.3 µM (active) | inactive | inactive | inactive | 24.6 µM (active) and 48.4 µM (active) | inactive | inactive | inactive | – | inactive | inactive | inactive |
| CN(C)CCOCCN(C)C | inactive | inactive | inactive | inactive | inactive | inactive | inactive | inactive | inactive | inactive | inactive | inactive | inactive | inactive | inactive | inactive | – | inactive | inactive | – |
